PubChem BioAssay (NCI)
This is part of a sample that, as a whole, favours compounds with a hit. Of some 83,000 tested, about 20% had one in any assay.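 Cells were grown in 96-well plates and exposed to the test compound at a single concentration for 48 hours; results are reported as percent growth, with values below 10 considered active.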 Active and inactive are the calls of the source.

Tested on: HCC-2998 colon
Experiment: NCI-60 one-dose screen, 48 h (100 = growth as untreated, 0 = no growth, -100 = all killed)
Settings: 10 µM unless noted

SMILES | growth
Cc1ccc(-c2c3c(N)nc(-c4ccncc4)nc3nc3c2c(C)nn3-c2ccccc2)cc1 | 99.8% (inactive)
N#Cc1c(-c2ccccc2)cc(-c2ccccc2)n(CCCCCCC(=O)O)c1=O | 111% (inactive)
CCCCCN(CCCCC)CCCNc1c2c(nc3ccc(Cl)cc13)CCCC2 | 16.3% (inactive)
Cc1cc(C)nc(NS(=O)(=O)c2ccc(Nc3nc4nc(SCc5ccccc5)nc(-c5ccc(O)cc5)c4c(=O)[nH]3)cc2)n1 | 100% (inactive)
O=C1/C(=C/c2ccccc2Cl)CCc2ccccc21 | 102% (inactive)
C/C(=C\CCc1ccoc1)CC/C=C(\C)CCCC1COC(=O)C1 (stereo not given) | 107% (inactive)
CC1Cc2ccccc2N1C(=O)c1ccc(C(=O)c2ccccc2)cc1 (stereo not given) | 127% (inactive)
COC(=O)[C@H](Cc1cn(C)cn1)NC(=O)[C@H](C)NC(=O)Nc1cc(C(F)(F)F)cc(C(F)(F)F)c1 | -88.9% [100 µM] (active)
N#Cc1ccccc1C#Cc1ccccc1C#Cc1ccc(OCCCCCCOc2ccc(C#Cc3ccccc3C#Cc3ccccc3C#N)cc2)cc1 | 107% (inactive)
CC[N+](CCCCCCCCCC[N+](CC)(c1ccccn1)c1ccccn1)(c1ccccn1)c1ccccn1 | 13.3% (inactive)
COc1ccc2c(c1)C(=Nc1cc(OC)c(OC)c(OC)c1)C(=O)N2 | 125% (inactive)
O=C(/C=C/c1c(-c2ccccc2)[nH]c2ccccc12)S(=O)(=O)c1ccccc1 | 60.7% (inactive)
O=c1ccn(C2CC=C(CO)O2)c(=O)[nH]1 (stereo not given) | 123% (inactive)
C=CCN(/C=C/CN(CC=C)CC=C)CC=C | 110% (inactive)
Cc1ccc2nc(-c3ccc(N(C)C)c(Br)c3)cn2c1 | 100% (inactive)
CN(C)CCC(=O)Nc1ccc(-n2cc(-c3cccc(NC(=S)Nc4cccc(-c5cn(-c6ccc(NC(=O)CCN(C)C)cc6)nn5)c4)c3)nn2)cc1 | 101% (inactive)
C[C@]12CC[C@H](O)CC1=CC[C@@H]1[C@@H]2CC[C@]2(C)C(c3cccnc3)=CC[C@@H]12 | 74.6% (inactive)
CCCCCCC(CC#N)(CCC)CCCC (stereo not given) | 110% (inactive)
CCOC(=O)c1sc(NC(=O)COc2cccc(/C=C3\CCc4cc(OC)ccc4C3=O)c2)nc1C | 32.3% (inactive)
Cc1ccc(S(=O)(=O)N2CCN(C(=O)CSc3nc4ccc(C)cc4[nH]3)CC2)cc1 | 122% (inactive)
CCOC(=O)c1cnc2c(C)cc(C)cc2c1NCCCN(C)C | 29% (inactive)
Cc1ccc(C(NC(=O)c2ccccc2)c2ccc3cccnc3c2O)cc1 (stereo not given) | 30.7% (inactive)
COc1ccc(C(=O)COc2ccc(/C=C3\Oc4ccc5ccccc5c4C3=O)cc2)cc1 | 97.9% (inactive)
CCOC(=O)CCC(=O)O[C@H]1[C@H](O[C@@H]2[C@@H](C)[C@H](O[C@H]3C[C@@](C)(OC)[C@@H](O)[C@H](C)O3)[C@@H](C)C(=O)O[C@H](CC)[C@@](C)(O)[C@H](O)[C@@H](C)C(=O)[C@H](C)C[C@@]2(C)O)O[C@H](C)C[C@@H]1N(C)C | 105% (inactive)
COc1ccc(-c2ccc(O)c(C(=O)/C=C/c3cc(OC)c(OC)c(OC)c3)c2)cc1 | 100% (inactive)
